LmPK inh – blocks Leishmania mexicana pyruvate kinase activity. Potency, µM (doses to about 57.5 µM), hits mostly inhibitors. purified LmPK, Kinase-Glo ATP luminescence, 1 h. 290,000 tested, 0.37% active. Q27686
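Purified LmPK (0.1 nM) with 0.5 mM PEP and 0.1 mM ADP in imidazole buffer pH 7.2 with MgCl2/KCl, 1 h at room temperature. ATP formed was read by luciferase luminescence and normalized to no-enzyme and uninhibited controls.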
Sm TGR block – inhibitors of Schistosoma mansoni thioredoxin glutathione reductase; Q962Y6; purified TGR, DTNB reduction, TNB absorbance 405 nm; Potency, µM (titrated, usually from 114 µM), hits mostly inhibitors; 360,000 tested, 3% active; also: nearly all actives have a fitted effect of over 60% in size
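Kinetic colorimetric format: TGR-catalysed, NADPH-driven DTNB reduction monitored via TNB absorbance. Enzyme dispensed at 20 nM; compound exposure 15 min at room temperature before reaction start.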
CHX counter – affects cycloheximide protein synthesis inhibition readout, counter-screen. cell reporter, cycloheximide protein synthesis inhibition counterscreen. max response, %. 300,000 tested, 12% active; in the data active = max response mostly above about 13%, no sharp cut-off; inactive = mostly below about 14%; also: read at 38.3 µM for the half of the compounds with a filed dose
Giardia FBPA inh – inhibitors of Giardia lamblia fructose-1,6-bisphosphate aldolase; purified Giardia FBPA; Potency, µM (highest dose often 59.6 µM), most hits filed as inhibitors; A8B2U2; 290,000 tested, 0.71% active; also: nearly all actives have a fitted effect of over 55% in size
Target sequence (A8B2U2 whole entry, looked up): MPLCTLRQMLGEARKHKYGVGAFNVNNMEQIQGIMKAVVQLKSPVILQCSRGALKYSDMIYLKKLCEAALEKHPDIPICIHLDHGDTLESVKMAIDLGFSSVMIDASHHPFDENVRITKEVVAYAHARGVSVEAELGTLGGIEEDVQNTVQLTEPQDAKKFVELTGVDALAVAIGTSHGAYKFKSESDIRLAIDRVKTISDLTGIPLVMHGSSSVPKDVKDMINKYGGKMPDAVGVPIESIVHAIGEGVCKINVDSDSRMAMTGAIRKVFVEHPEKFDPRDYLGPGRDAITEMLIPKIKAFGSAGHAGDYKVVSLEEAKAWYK
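40 nM FBPA preincubated 10 min at RT with compound (up to 57.5 uM final), then substrate plus GAPDH/TPI/NAD/arsenate coupling and diaphorase/resazurin added. Fluorescence read after 20 min at RT, 525/598 nm.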
Tb PYK inh – inhibitors of Trypanosoma brucei pyruvate kinase; TbPYK enzyme, Kinase-Glo Plus ATP luminescence, 45 min; Potency, µM (series often up to 76.8 µM), most hits filed as inhibitors; 410,000 tested, 0.12% active; AID 624173; also: nearly all actives have a fitted effect of over 50% in size
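Quantitative HTS: titrated library compounds versus trypanosomal pyruvate kinase in TEA buffer (pH 7.2) containing KCl, MgCl2, BSA and Tween-20. Reactions were initiated with ADP, 130 uM final. Kinase-Glo Plus luminescence was read after 45 min at RT.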
Shiga inhibitor – Shiga toxin inhibition; Vero cells, Shiga toxin protein synthesis inhibition reporter; inhibition, % at 38.7 µM; 290,000 tested, 9.2% active; AID 2315; in the data active = inhibition mostly above about 28%, no sharp cut-off; inactive = mostly below about 43%
Of the large screens only hits and unclear results are named; the others gave an inactive call. Shown is part of a subset that was picked to be rich in hits. Unless noted, calls follow the shape of the dose curve; as a rule, active = well fitted curve in the direction sought with a large enough effect; inconclusive = small, poorly fitted or top-dose-only effect, or another doubt; inactive = no such curve, though single readings can be large; an effect the other way counts as inactive or inconclusive.

CC(C)c1ccc(OCC(=O)Nc2ccc3oc(=O)ccc3c2)cc1	none
Clc1ccc(-n2ncc3c(NC4CCCC4)ncnc32)cc1	none (no result: LmPK inh, CHX counter, Giardia FBPA inh, Shiga inhibitor)
Cc1ccsc1C(=O)NCC(c1cccs1)N1CCOCC1 (stereo not drawn)	none (no result: LmPK inh, Sm TGR block, CHX counter, Giardia FBPA inh, Shiga inhibitor)
Cc1cccc(NC(=O)C2C3C=CC(O3)C2C(=O)O)c1C (stereo not drawn)	Sm TGR block 45µM
CSc1cccc(NC(=O)COc2ccccc2C)c1	CHX counter 15.7, Shiga inhibitor 47.5
O=C(NNC(=O)c1ccc(NC(=O)C2CC2)cc1)c1ccc(F)cc1	none (no result: Giardia FBPA inh)
Brc1ccc(-c2csc(Nc3nc(-c4ccc(Br)cc4)cs3)n2)cc1	CHX counter 22
Nc1ccc(N(CCO)CCO)cc1	Sm TGR block 7.1µM, Giardia FBPA inh 5µM
CCOc1cc2sc(N3CCC(C(=O)Nc4ccc(CC)cc4)CC3)nc2cc1Br	none (no result: LmPK inh, CHX counter, Giardia FBPA inh, Shiga inhibitor)
CN1CCN(C(=S)NC(=O)/C=C/c2cccs2)CC1	CHX counter 22
CCOC(=O)c1cc(-c2csc(COc3ccccc3)n2)on1	none
Cc1cc(NC(=O)c2ccc(NC(=O)C3CC3)cc2)no1	CHX counter 30, Shiga inhibitor 61
Cc1cc(C(=O)NCc2cccs2)ccc1[N+](=O)[O-]	CHX counter 14
FC(F)(F)C1=Nc2cccc3cccc(c23)N1	Sm TGR block 18µM (no result: LmPK inh, CHX counter, Giardia FBPA inh, Shiga inhibitor)
C=CCn1c(O)c(C(CC)=NCCc2ccccc2)c(=O)[nH]c1=O	Sm TGR block 89µM (no result: Tb PYK inh)
Cc1cccc2cc(C(c3nnnn3Cc3ccc4c(c3)OCO4)N3CCCC3)c(=O)[nH]c12 (stereo not drawn)	Sm TGR block 11µM, Giardia FBPA inh inconclusive
Cc1ccc(C(=O)N/N=C\c2cccnc2)s1	CHX counter 30, Shiga inhibitor 55 (no result: Giardia FBPA inh)
Cc1cccc(Nc2nc(N)nc(CSc3nccc(C)n3)n2)c1	none
O=C(Nc1ccc(Br)cc1F)c1ccc2nsnc2c1	CHX counter 33, Tb PYK inh inconclusive, Shiga inhibitor 62
COc1cccc(CN(C)C(=O)c2[nH]c(C)c(C(C)=O)c2C)c1OC	none
CC(=O)OC[C@@H]1O[C@H](C/C=N\OCC[C@H]2C=C[C@H](OC(C)=O)[C@@H](COC(C)=O)O2)C=C[C@@H]1OC(C)=O	none (no result: LmPK inh, Sm TGR block, CHX counter, Tb PYK inh, Shiga inhibitor)
Cc1ccc(S(=O)(=O)CCC(=O)OCc2nnc(-c3ccccc3)o2)cc1	none (no result: LmPK inh, Sm TGR block, CHX counter, Giardia FBPA inh, Shiga inhibitor)
CCc1nnc(NC(=O)CSc2nnc(C)c(=O)n2N)s1	none (no result: Giardia FBPA inh)
O=C(CBr)Nc1c2c(nn1-c1ccccc1)CSC2	Sm TGR block 35µM
COCCNC(=O)C1CCCN(S(=O)(=O)c2ccc3c(ccn3C)c2)C1 (stereo not drawn)	none (no result: LmPK inh, CHX counter, Giardia FBPA inh, Shiga inhibitor)
COc1ccccc1C(=O)NC(CCSC)C(=O)OCC(=O)N1CCCC1=O (stereo not drawn)	none (no result: LmPK inh, CHX counter, Giardia FBPA inh, Shiga inhibitor)
Cc1cc2cc(C(c3nnnn3Cc3ccco3)N3CCCCC3)c(=O)[nH]c2cc1C (stereo not drawn)	Sm TGR block 40µM
Cc1cccc(-c2nc(SCCCOc3ccccc3Cl)n3[nH]c(=O)cc3n2)c1	none (no result: LmPK inh, CHX counter, Giardia FBPA inh, Shiga inhibitor)
CC(C)(C)NC(=O)/C=C/c1cccs1	CHX counter 17
CCc1nnc(SCc2cccc(F)c2)c2cc3sc(C)cc3n12	none (no result: LmPK inh, CHX counter, Giardia FBPA inh, Shiga inhibitor)
CCOC(=O)N1CCc2c(sc3c2C(=O)NC(c2cc(OC)c(OC)c(OC)c2)N3)C1 (stereo not drawn)	none (no result: LmPK inh, CHX counter, Giardia FBPA inh, Shiga inhibitor)
Cc1cc(C)c2nc(-n3nc(C)cc3N)cc(C)c2c1	CHX counter 26, Shiga inhibitor 108
Cc1ccc(C(=O)N/N=c2\sc3ccccc3n2C)cc1	CHX counter 20
COC(=O)[C@@]1(C)C=C[C@@H](Cc2ccccc2)N1C(=O)c1ccccc1	none (no result: LmPK inh, Sm TGR block, CHX counter, Tb PYK inh, Shiga inhibitor)
Cc1cccc(NC(=O)[C@H](Cc2ccccc2)NC(=O)[C@@H]2Cc3ccccc3CN2)c1	CHX counter 15.3 (no result: Giardia FBPA inh)
O=C(c1ccco1)n1nc(-c2ccccc2)nc1NCc1ccco1	none
CC(=O)n1cc([C@H]2C=C(C(=O)N3CCN(Cc4ccccc4)CC3)O[C@@H](OCc3ccc(CO)cc3)C2)c2ccccc21	Sm TGR block 18µM, Giardia FBPA inh inconclusive
O=C(COCc1cc(-c2ccc(F)cc2)on1)Nc1cccc(Cl)c1Cl	none (no result: LmPK inh, CHX counter, Giardia FBPA inh, Shiga inhibitor)
